Assay [1] is described as follows: small molecules captured by biotinylated probe aFSTL3 – biochemical, small-molecule microarray, fluorescence 635/667, stem cell growth factor project, primary screen (AID 1064).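 Note: measures binding of the biotinylated anti-FSTL3 antibody to printed compounds.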 Conditions: higher = more signal.
A short description of assay [2]: binders from COS7 lysate, DM2A8 probe, primary screen, torsin A project, cell lysate, small-molecule microarray, fluorescence 635/667 (AID 1065). Conditions: higher = more signal, COS7 lysate expressing mutant human TOR1A.
Assay [3] can be described thus: small molecules captured by biotinylated probe aFGF2 – biochemical, small-molecule microarray, fluorescence 635/667, stem cell growth factor project, primary screen (AID 1067).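 Note: measures binding of biotinylated aFGF2 protein to printed compounds on slides; z-score merges feature fluorescence and signal-to-noise across triplicate slides.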 Conditions: higher = more signal.
Assay [4] in a line: small molecules captured by biotinylated probe aFGF10 – biochemical, small-molecule microarray, fluorescence 635/667, stem cell growth factor project, primary screen (AID 1071).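 Note: score merges 667 nm spot intensity and signal to noise from triplicate slides.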 Conditions: higher = more signal.
Assay [5] addresses Neurogenic locus notch homolog protein 2 (Homo sapiens) (UniProt Q04721). In words: small molecules binding Notch2 protein – biochemical, small-molecule microarray, 635 nm fluorescence, stem cell growth factors, primary screen (AID 1073). Conditions: higher = more signal.
In assay [6] the target is Pro-neuregulin-1, membrane-bound isoform (Homo sapiens) (UniProt Q02297). In words: small molecules binding neuregulin-1 protein – biochemical, small-molecule microarray, fluorescence 635/667, psychiatric disease protein project, primary screen (AID 1075).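 Note: score combines 667 nm spot fluorescence with signal to noise.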 Conditions: NRG1 binding, 635 nm fluorescence, higher = more signal.
In assay [7] the test system is Neuregulin-1 EGF-like domain. The assay is described as follows: small molecules binding NRG1 EGF domain – biochemical, small-molecule microarray, 635 nm fluorescence, primary screen (AID 1081).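 Note: binding of the protein to compounds printed on small-molecule microarray slides.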 Conditions: higher = more signal.
Assay [8] is described as follows: FRG1 expression reporter modulators in myotubes – cell-based, C2C12 myotubes, firefly/Renilla luciferase, luminescence, FRG1 inhibition for FSHD, primary screen (AID 1084). Conditions: FRG1 promoter luciferase, higher = more signal, called active from +8 up or from −8 down.
A short description of assay [9]: small molecules captured by biotinylated probe aFST – biochemical, small-molecule microarray, fluorescence 635/667, stem cell growth factor project, primary screen (AID 1086).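 Note: score merges 667 nm fluorescence with signal-to-noise of each printed compound spot.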 Conditions: higher = more signal.
A short description of assay [10]: binders of probe aHhip on microarray, primary screen, stem cell growth factor project, biochemical, small-molecule microarray, fluorescence 635/667 (AID 1087).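 Note: score merges spot fluorescence at 667nm with spot signal to noise ratio.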 Conditions: higher = more signal.

Active and inactive are the calls of the source.

Pro-neuregulin-1, membrane-bound isoform (Homo sapiens), sequence (Q02297 whole entry, looked up, the tested form may be a part, canonical isoform): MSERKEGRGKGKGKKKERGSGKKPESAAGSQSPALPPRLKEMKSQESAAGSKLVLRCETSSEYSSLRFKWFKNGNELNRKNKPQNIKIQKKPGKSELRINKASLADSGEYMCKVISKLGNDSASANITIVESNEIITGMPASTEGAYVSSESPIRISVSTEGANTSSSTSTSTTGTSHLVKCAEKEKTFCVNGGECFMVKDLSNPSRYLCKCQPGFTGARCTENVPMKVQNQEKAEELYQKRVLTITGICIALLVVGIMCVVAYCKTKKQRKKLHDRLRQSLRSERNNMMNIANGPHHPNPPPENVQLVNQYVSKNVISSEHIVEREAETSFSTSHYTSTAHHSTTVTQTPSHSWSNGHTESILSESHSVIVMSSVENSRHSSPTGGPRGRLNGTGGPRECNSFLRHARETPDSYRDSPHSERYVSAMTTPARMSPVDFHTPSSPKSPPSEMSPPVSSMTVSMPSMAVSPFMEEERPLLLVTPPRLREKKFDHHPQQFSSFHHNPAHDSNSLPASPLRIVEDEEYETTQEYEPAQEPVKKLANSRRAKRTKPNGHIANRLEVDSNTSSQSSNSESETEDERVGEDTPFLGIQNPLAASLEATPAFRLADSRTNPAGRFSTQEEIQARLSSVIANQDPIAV
Neurogenic locus notch homolog protein 2 (Homo sapiens), sequence (Q04721 whole entry, looked up, canonical isoform): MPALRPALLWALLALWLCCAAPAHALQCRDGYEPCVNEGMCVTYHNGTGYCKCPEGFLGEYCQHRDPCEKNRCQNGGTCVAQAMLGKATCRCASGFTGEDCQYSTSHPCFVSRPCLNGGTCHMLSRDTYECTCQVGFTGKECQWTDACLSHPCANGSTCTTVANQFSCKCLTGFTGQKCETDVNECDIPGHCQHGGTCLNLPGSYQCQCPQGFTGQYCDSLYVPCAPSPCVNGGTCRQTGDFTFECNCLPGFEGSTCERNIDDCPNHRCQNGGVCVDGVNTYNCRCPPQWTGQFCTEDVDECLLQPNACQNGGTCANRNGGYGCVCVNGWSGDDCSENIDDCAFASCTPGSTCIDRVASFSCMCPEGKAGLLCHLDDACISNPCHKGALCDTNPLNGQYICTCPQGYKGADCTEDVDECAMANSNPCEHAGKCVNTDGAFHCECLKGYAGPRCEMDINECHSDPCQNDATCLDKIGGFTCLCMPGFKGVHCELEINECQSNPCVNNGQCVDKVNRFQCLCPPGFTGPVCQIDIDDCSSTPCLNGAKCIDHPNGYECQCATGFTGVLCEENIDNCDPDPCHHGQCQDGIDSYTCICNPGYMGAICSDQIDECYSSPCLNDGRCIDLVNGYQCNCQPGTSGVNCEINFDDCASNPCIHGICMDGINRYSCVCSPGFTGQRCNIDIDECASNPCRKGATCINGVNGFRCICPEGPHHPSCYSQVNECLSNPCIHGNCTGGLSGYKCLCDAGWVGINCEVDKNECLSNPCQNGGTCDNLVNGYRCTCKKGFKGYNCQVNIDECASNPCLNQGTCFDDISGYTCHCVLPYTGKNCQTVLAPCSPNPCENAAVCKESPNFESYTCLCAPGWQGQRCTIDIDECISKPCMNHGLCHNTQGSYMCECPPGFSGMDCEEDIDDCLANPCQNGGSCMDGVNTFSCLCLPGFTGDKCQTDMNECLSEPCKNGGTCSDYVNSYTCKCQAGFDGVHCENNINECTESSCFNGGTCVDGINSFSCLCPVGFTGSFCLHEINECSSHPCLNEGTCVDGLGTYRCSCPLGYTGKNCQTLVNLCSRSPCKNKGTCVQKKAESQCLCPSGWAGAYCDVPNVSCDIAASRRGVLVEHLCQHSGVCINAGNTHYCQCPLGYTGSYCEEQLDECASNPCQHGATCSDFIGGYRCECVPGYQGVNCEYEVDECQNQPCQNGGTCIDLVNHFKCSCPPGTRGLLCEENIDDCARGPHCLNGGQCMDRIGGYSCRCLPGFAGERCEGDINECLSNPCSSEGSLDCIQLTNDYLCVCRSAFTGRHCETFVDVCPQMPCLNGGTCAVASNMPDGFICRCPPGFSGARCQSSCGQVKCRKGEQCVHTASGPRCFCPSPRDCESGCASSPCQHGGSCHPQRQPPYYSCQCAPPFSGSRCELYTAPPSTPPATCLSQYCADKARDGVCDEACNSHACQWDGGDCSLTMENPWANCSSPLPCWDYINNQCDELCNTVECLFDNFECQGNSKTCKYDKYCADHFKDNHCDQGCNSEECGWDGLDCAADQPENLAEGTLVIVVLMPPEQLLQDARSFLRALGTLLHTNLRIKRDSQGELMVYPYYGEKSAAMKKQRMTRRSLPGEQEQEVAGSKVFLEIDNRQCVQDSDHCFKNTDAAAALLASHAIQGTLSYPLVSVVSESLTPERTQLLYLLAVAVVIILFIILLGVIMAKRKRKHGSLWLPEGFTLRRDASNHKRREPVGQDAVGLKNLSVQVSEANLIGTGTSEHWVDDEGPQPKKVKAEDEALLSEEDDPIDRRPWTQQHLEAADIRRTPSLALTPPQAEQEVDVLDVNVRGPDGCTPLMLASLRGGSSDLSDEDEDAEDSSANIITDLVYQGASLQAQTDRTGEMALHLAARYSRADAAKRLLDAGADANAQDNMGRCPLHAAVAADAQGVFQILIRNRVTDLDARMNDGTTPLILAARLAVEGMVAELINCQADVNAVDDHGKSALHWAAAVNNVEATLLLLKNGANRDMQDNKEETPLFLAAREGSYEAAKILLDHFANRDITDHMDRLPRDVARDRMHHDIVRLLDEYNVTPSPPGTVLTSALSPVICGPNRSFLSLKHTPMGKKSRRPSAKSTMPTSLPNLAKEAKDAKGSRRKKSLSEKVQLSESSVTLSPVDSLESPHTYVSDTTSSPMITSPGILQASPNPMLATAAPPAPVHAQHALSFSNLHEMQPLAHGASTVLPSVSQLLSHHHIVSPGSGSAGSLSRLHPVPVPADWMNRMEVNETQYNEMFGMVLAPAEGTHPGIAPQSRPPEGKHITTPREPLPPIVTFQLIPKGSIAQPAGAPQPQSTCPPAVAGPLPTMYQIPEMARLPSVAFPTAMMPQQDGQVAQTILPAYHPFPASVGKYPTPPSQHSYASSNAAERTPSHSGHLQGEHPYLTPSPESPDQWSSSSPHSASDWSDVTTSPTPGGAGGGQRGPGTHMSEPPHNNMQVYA

Regarding `[N-]=[N+]=NCc1ccccc1C[C@@]1(C(=O)NCCN2CCOCC2)N=C(c2ccc(OCCCO)cc2)O[C@@H]1c1ccccc1N=[N+]=[N-]`, the composite z-score in [1] was 0.646; in assay [2] it was 1.99; in assay [3], 0.075; in assay [4], 0.879; in [5], 0.777; in assay [6] it was 0.684. The composite z-score is 1.16 in assay [7], 0.75 in assay [9] and -0.0296 in assay [10]. Moreover, in assay [8], the z-score is -1.89 (inactive).
In the case of `C=C(CCCC)C(=O)CC[C@@H](OC(=O)c1cccnc1)c1ccccc1OCCO`, the composite z-score in assay [1] is 0.0165; in assay [2], 0.77; in [3], -0.0878; in [4], 0.0032; in [5], -0.872; in assay [6] it was -0.413. Besides, the figures for the composite z-score in [7], in assay [9] and in assay [10] were -0.0199, -0.604 and -0.0994, respectively. The z-score in assay [8] was -0.449 (inactive).
With `COc1c(C)cc(-c2cc3c(c(Cc4ccccc4)n2)[Si](C(C)C)(C(C)C)OC3)cc1C`, the composite z-score in [1] was -0.148; in assay [2] it was 0.0413; in assay [3], -0.0448; in [4] it was -0.108; in [5] it was 0.64; in [6], -0.0762. Further, the composite z-score in assay [7] was -0.588; in [9], 0.335; in assay [10] it was -0.0994. Moreover, the z-score in assay [8] is 0.184 (inactive).
Take `CC=CC(O)C1C=CC2C(=O)N(c3ccccc3)C(=O)C2N1Nc1ccc([N+](=O)[O-])cc1` (stereo not given): the composite z-score was -0.241 in assay [1]; 0.0149 in assay [2]; -0.0534 in assay [3]; 0.407 in [4]; 0.998 in assay [5]; 1.69 in [6]. In addition, the figures for the composite z-score in assay [7], in assay [9] and in assay [10] were 0.981, 0.126 and -0.0003, respectively. Further, in assay [8], the z-score is 0.515 (inactive).
Take `COCCCNC(=O)[C@]1(Cc2ccccc2CN=[N+]=[N-])N=C(c2ccc(OCCCO)cc2)O[C@@H]1c1ccccc1`: the composite z-score was -0.254 in [1]; 1.19 in [2]; 0.0788 in [3]; 0.627 in assay [4]; 1.09 in [5]; 0.969 in [6]. Moreover, the composite z-score in assay [7] was 1.12; in [9], 1.03; in assay [10], -0.0645. Further, in assay [8], the z-score is -3.73 (inactive).
For `CN(C)CCCNC(=O)[C@@]1(C)c2ccccc2C(=O)N(Cc2cc(C(F)(F)F)cc(C(F)(F)F)c2)[C@H]1c1ccc(CO)cc1`, the composite z-score in assay [1] is -0.303; in [2] it was -0.401; in assay [3], -0.141; in [4] it was -0.404; in assay [5], -0.463; in [6] it was -0.012. Also, the composite z-score in [7] was 0.538; in assay [9] it was -0.353; in assay [10], 0.192. Moreover, the z-score in assay [8] is 0.123 (inactive).
For `Cc1ccc(S[C@]2(C(=O)NCc3ccccc3)CC(=O)N(C(C)C)[C@@H]2c2ccc(CO)cc2I)cc1`, the composite z-score in assay [1] was 2; in assay [2], -0.464; in assay [3] it was -0.177; in assay [4], -0.392; in assay [5], -1.09; in assay [6] it was 1.05. Besides, the composite z-score in [7] amounted to 0.399; in assay [9], 0.03; in assay [10], 0.0623. Besides, in [8], the z-score was -1.16 (inactive).
For `CCOC(=O)C1=CC[C@@H](c2ccccc2C(F)(F)F)N(S(=O)(=O)c2ccc(C)cc2)C1`, the composite z-score in assay [1] was found to be 0.811; in assay [2], 1.54; in assay [3], 0.313; in [4], 1.1; in assay [5], 1.67; in [6] it was 1.79. Also, the figures for the composite z-score in assay [7], in assay [9] and in assay [10] were 1.28, 0.997 and -0.0439, respectively. Besides, in [8], the z-score is -3.59 (inactive).
`CCOC(=O)C1=CC[C@@H](c2cc(Cl)ccc2Cl)N(S(=O)(=O)c2ccc(C)cc2)[C@H]1c1ccc(OC)cc1`: the composite z-score in assay [1] was 0.522; in [2], 0.0025; in assay [3] it was 0.259; in assay [4], 0.582; in assay [5], 0.147; in assay [6], -0.362. Also, the composite z-score in assay [7] came to 0.13; in assay [9], 0.623; in assay [10], 0.082. The z-score in assay [8] was -1.69 (inactive).
For `C=C(/C(=C/C[C@@H](OC(=O)c1ccncc1)c1ccccc1OCCO)c1cc(C(=O)OC)ccc1OC)C(C)C`, the composite z-score in [1] was -0.259; in assay [2], 0.584; in [3] it was -0.0352; in assay [4], 0.533; in [5] it was 0.311; in assay [6], 0.878. Besides, the composite z-score was 1.1 in assay [7], 0.586 in assay [9] and 0.0854 in [10]. The z-score in [8] was -1.31 (inactive).
In the case of `COC(=O)[C@@]1(Cc2ccccc2)[C@H]2c3cc(C(=O)N4CCCC4)n(Cc4ccsc4Br)c3C[C@H]2CN1C(=O)c1ccccc1`, the composite z-score in [1] was 0.166; in [2], -0.411; in assay [3], 0.281; in [4] it was 0.682; in assay [5], 1.72; in assay [6], 1.46. Besides, the composite z-score came out at 1.18 in assay [7], 1.51 in [9] and 0.155 in [10]. Also, the z-score in assay [8] is -0.444 (inactive).
Turning to `COCCOC(=O)N1C(=O)[C@@]2(c3cc(C#CC4=CCCCC4)ccc31)[C@H](c1ccc(O)cc1)N1[C@H](c3ccccc3)[C@H](c3ccccc3)OC(=O)[C@H]1[C@@H]2C(=O)Nc1nc2ccccc2s1`, the composite z-score in [1] was -0.177; in assay [2], 0.441; in [3], 0.0323; in assay [4] it was 0.969; in [5], 1.24; in assay [6] it was 0.896. The composite z-score was 1.23 in [7], 1.06 in assay [9] and 0.0972 in assay [10]. In addition, the z-score in assay [8] was 1.53 (inactive).
For the compound `Cc1ccc(S[C@]2(C(=O)NCC(F)(F)F)CC(=O)N(Cc3ccccc3)[C@@H]2c2ccc(CO)cc2)cc1`, the composite z-score in assay [1] is 0.2; in assay [2] it was 0.179; in [3], -0.158; in assay [4], -0.453; in assay [5] it was -0.851; in assay [6], 0.248. The composite z-score in [7] is 0.463; in assay [9] it was -0.543; in [10], -0.266. Also, the z-score in [8] is -2.41 (inactive).
Consider `COc1cc2c(cc1OC)CN(C(=O)[C@H]1[C@@H]3C(=O)O[C@@H](c4ccccc4)[C@@H](c4ccccc4)N3[C@@H](c3ccc(OCCO)cc3)[C@]13C(=O)Nc1ccc(C#CC4(O)CCCCCC4)cc13)CC2`, for which the composite z-score in assay [1] was 1.18; in assay [2], 0.774; in [3] it was -0.0358; in [4], 0.326; in [5], 1.51; in assay [6] it was 1.25. Also, the composite z-score in assay [7] came out at 1.32; in assay [9], 1.6; in [10], 1.65. In addition, the z-score in assay [8] was -0.126 (inactive).
Consider `C=CCOC(=O)[C@@H]1[C@H]2C(=O)O[C@H](c3ccccc3)[C@H](c3ccccc3)N2[C@H](c2ccc(OCCOC(=O)[C@H]3C[C@H]4C(=O)N[C@@H](CCCC[N+](C)(C)C)C(=O)N4[C@H]3c3ccc(O)cc3)cc2)[C@@]12C(=O)Nc1ccc(I)cc12`, for which the composite z-score in assay [1] was -0.42; in [2], 1.1; in [3], -0.0569; in assay [4], 0.528; in assay [5], 1.18; in assay [6], 1.31. Moreover, the composite z-score is 1.37 in assay [7], 0.208 in assay [9] and -0.138 in assay [10]. For the same compound, the z-score in [8] is 0.369 (inactive).
For the compound `CC[C@@H]1[C@H]2C3C(=O)N(CC)C(=O)C3CC(=O)[C@H]2[C@H](c2ccc(C)cc2)N1S(=O)(=O)c1ccc(C)cc1` (stereo not given in full), the composite z-score in [1] is -0.0209; in [2], 0.172; in assay [3], -0.0878; in assay [4], 0.457; in [5] it was 1.44; in assay [6], 0.519. Besides, the composite z-score in assay [7] was 0.57; in [9], 0.84; in [10], -0.0296. Moreover, the z-score in assay [8] is -0.319 (inactive).

Values taken from PubChem BioAssay.
